High-throughput results: PubChem, National Center for Advancing Translational Sciences (NCATS)
IL-1B inflam inh: inflammasome signaling inhibition, IL-1 beta readout; AID 743279; 360,000 compounds, 4.7% hits; activity change, % at 57.5 µM; THP-1 LPS/ATP IL-1B secretion, AlphaLISA, 16 h; active compounds read low; in the data active means activity change below about -50%; inconclusive means mostly about -30% to -49%; further: on the % scale 0 is the no-effect control and ±100 the full control effect
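THP-1 cells pretreated 1 hr with compounds (up to 57.5 uM final), then stimulated with LPS (250 ng/mL final) plus ATP (1.25 mM final); secreted IL-1B measured by AlphaLISA after 16 hr, decreased signal indicating inhibition.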
Giardia kill: Giardia lamblia killing; Giardia lamblia trophozoite viability; 340,000 compounds, 0.15% hits; activity change, % at 7.66 µM, hits read low; in the data active means activity change below about -80%; inconclusive means between about -30% and that limit;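 further: parasites exposed to compound for two days anaerobically before the ATP read; on the % scale 0 is the no-effect control and ±100 the full control effect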
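Luminescent ATP signal served as the viability read-out, measured 15-30 min after adding ATP detection reagent to trophozoites that had been incubated with compounds for 48 hrs at 37 deg C anaerobically at 100 cells/well.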
SW480 rerep: induces DNA re-replication in SW480 colon adenocarcinoma cells; SW480 DNA re-replication, Hoechst DNA content imaging, 48 h; Potency, µM (top dose mostly 46.1 µM), for the others: at the highest dose re-replication activation, usual class: activators; 340,000 compounds, 1.8% hits; AID 624297; further: potency means the concentration at half of the fitted maximal effect; % of control where 0% means no effect; nearly all actives have a fitted effect of over 55% in size
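First, 250 cells per well were seeded. Next, compound or vehicle (23 nL) was pinned in, plates sat 48 hr at 37 C. Finally Hoechst was added for 40 min before fluorescence scanning.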
Vif-APOBEC3F blk: Vif-A3F binding inhibition | 390,000 compounds, 0.2% hits | AID 602313 | HeLa A3F-eYFP + Vif (tagged APOBEC3F with the HIV-1 protein that degrades it), YFP fluorescence increase | Potency, µM (highest dose often 46.1 µM), without a hit: at the highest dose activity, negative = active; further: potency means the concentration at half of the fitted maximal effect; % of control where 0% means no effect; nearly all actives have a fitted effect of over 65% in size
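HeLa cells stably expressing Vif plus C-terminally eYFP-tagged A3F were seeded, incubated overnight at 37 deg C, dosed with compound, incubated overnight again at 37 deg C. Yellow fluorescence (Ex 488/Em 500-530) reported blocked Vif-mediated A3F-eYFP degradation.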
Vif-APOBEC3G blk: inhibitors of Vif-APOBEC3G interaction. HeLa A3G-eYFP + Vif (tagged APOBEC3G with the HIV-1 protein that degrades it), YFP fluorescence, overnight. AID 602310. Q9HC16. Potency, µM (series often up to 46.1 µM), for the others: at the highest dose activity, negative = active, hits mostly inhibitors. 410,000 compounds, 0.076% hits; further: potency means the concentration at half of the fitted maximal effect; on the % scale 0 is the no-effect control and ±100 the full control effect; nearly all actives have a fitted effect of over 60% in size
Target sequence (Q9HC16 whole entry, looked up): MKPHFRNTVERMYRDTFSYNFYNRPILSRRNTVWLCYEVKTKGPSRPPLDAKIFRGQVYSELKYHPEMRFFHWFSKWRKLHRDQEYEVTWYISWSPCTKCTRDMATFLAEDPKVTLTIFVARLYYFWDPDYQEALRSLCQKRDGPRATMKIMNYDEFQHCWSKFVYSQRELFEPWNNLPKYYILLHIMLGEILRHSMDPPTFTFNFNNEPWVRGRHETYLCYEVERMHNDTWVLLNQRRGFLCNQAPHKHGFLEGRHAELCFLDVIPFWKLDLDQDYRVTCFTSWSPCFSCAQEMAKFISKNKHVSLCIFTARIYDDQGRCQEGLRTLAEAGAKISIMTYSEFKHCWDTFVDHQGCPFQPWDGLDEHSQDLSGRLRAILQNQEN
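Read-out is eYFP fluorescence (Ex 488/Em 500-530) from Vif-expressing HeLa A3G-eYFP cells; more signal means A3G escaped Vif-mediated degradation. Cells plated overnight, compound pinned in, incubated overnight at 37 deg C.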
MCF10A rereplic: DNA re-replication induction in MCF 10a cells | Potency, µM (highest dose often 46.1 µM), for the others: at the top dose activity, positive = re-replication, usual class: activators | MCF 10A DNA re-replication, Hoechst nuclear intensity, 48 h | 350,000 compounds, 2.9% hits; further: potency means the concentration at half of the fitted maximal effect; % of control where 0% means no effect; nearly all actives have a fitted effect of over 50% in size
Active calls of the source: *; [ ] = dose if it differs, or a comment. A selection: hits, their analogues and other compounds. The true share with any hit is near 6.9%. Unless noted, the call rests on the fitted dose curve; in most records, active means well fitted curve in the direction sought with a large enough effect; inconclusive means small, poorly fitted or top-dose-only effect, or another doubt; inactive means no such curve, though single readings can be large; an effect the other way counts as inactive or inconclusive.

COc1ccc(Cl)c2sc(N(CCN(C)C)C(=O)c3ccc4c(c3)OCCO4)nc12 was read as IL-1B inflam inh -96*, Giardia kill 8, SW480 rerep inconclusive, Vif-APOBEC3F blk -17%, Vif-APOBEC3G blk -1% and MCF10A rereplic 4%.
`CCOC(=O)c1ccc(Nc2nc(-c3cccnc3)nc3ccccc23)cc1` gave IL-1B inflam inh -21, Giardia kill -4, SW480 rerep inconclusive, Vif-APOBEC3F blk 3%, Vif-APOBEC3G blk -23% and MCF10A rereplic 18µM*.
Screening Cc1sc2ncnc(N=Nc3c(O)[nH]c4ccccc34)c2c1C returned IL-1B inflam inh 32, Giardia kill 4, SW480 rerep -5%, Vif-APOBEC3F blk 22µM*, Vif-APOBEC3G blk -6% and MCF10A rereplic inconclusive.
Screening O=C(Nc1ccc(NC(=O)c2ccco2)c(Cl)c1)c1ccccc1 returned IL-1B inflam inh inconclusive, Giardia kill -7, SW480 rerep 3%, Vif-APOBEC3F blk -9%, Vif-APOBEC3G blk 1% and MCF10A rereplic -3%.
For COc1ccc(/C=C/C(=O)NNC(=O)c2cc(C)oc2C)cc1 the results were IL-1B inflam inh -58*, Giardia kill 20, SW480 rerep 1%, Vif-APOBEC3F blk -6%, Vif-APOBEC3G blk -2% and MCF10A rereplic 0%.
Screening CN1CCSc2ccc(C(=O)Nc3cccc(F)c3)cc21 returned IL-1B inflam inh -53*, Giardia kill -19, SW480 rerep inconclusive, Vif-APOBEC3F blk 1%, Vif-APOBEC3G blk -4% and MCF10A rereplic -5%.
Screening CCOC(=O)C1=C(c2ccccc2)NC(SCC(=O)NC2CCCCC2)=C(C#N)C1c1ccco1 (centres undefined) returned IL-1B inflam inh -55*, Giardia kill 2, SW480 rerep 0%, Vif-APOBEC3F blk -9%, Vif-APOBEC3G blk -3% and MCF10A rereplic 0%.
CCOCCOC(=O)c1[nH]c2c(c1C)C(=O)CC(c1ccccc1)C2 (centres undefined) was read as IL-1B inflam inh 65, Giardia kill -6, SW480 rerep 0.52µM*, Vif-APOBEC3F blk -44%, Vif-APOBEC3G blk inconclusive and MCF10A rereplic inconclusive.
For COc1ccc(NC(=O)CC2C(=O)N(c3ccc(F)cc3)C(=O)N2Cc2ccco2)cc1 (centres undefined) the results were Vif-APOBEC3F blk -1% and Vif-APOBEC3G blk -6%.
For CN(C)/C=C/C(=O)c1ccc(N2CCN(c3ncc(C(F)(F)F)cc3Cl)CC2)cc1 the results were IL-1B inflam inh -27, Giardia kill 6, SW480 rerep 12%, Vif-APOBEC3F blk -25%, Vif-APOBEC3G blk -25% and MCF10A rereplic inconclusive.
`CN(C)CCN(C(=O)c1ccc2c(c1)OCCO2)c1nc2cc3c(cc2s1)OCO3` gave IL-1B inflam inh -54*, Giardia kill -9, SW480 rerep -1%, Vif-APOBEC3F blk 0%, Vif-APOBEC3G blk 1% and MCF10A rereplic -2%.
CC(C)CCn1c(=O)c2sccc2n2c(CCCC(=O)NC(C)c3ccccc3)nnc12 (centres undefined) was read as Vif-APOBEC3F blk -1% and Vif-APOBEC3G blk 5%.
CCOc1ccccc1NC(=O)Cn1c(=O)n(-c2ccc(C)c(C)c2)c(=O)c2c(C)c(C(=O)N(C)C)sc21 was read as Vif-APOBEC3F blk -6% and Vif-APOBEC3G blk 2%.
Screening O=C(CCl)Nc1cccc(-c2cnc3ccccc3n2)c1 returned IL-1B inflam inh -96*, Giardia kill inconclusive, SW480 rerep 12µM*, Vif-APOBEC3F blk 6%, Vif-APOBEC3G blk -5% and MCF10A rereplic inconclusive.
COc1ccc(-c2cc(C(=O)N3CCN(c4ccccc4)CC3)no2)cc1 was read as IL-1B inflam inh -53*, Giardia kill 9, SW480 rerep -6%, Vif-APOBEC3F blk -19%, Vif-APOBEC3G blk 2% and MCF10A rereplic inconclusive.
`O=C(Nc1cccc(S(=O)(=O)NC2=NCCCCC2)c1)c1cc(-c2ccncc2)nc2ccccc12` gave IL-1B inflam inh inconclusive, Giardia kill 23, SW480 rerep -6%, Vif-APOBEC3F blk -8%, Vif-APOBEC3G blk -1% and MCF10A rereplic -3%.
Screening CCCn1c(=O)c2sccc2n2c(CCCC(=O)NC3CCC(C)CC3)nnc12 (centres undefined) returned Vif-APOBEC3F blk 2% and Vif-APOBEC3G blk 0%.
For O=C(NCc1ccccc1)c1cc2ccccc2o1 the results were IL-1B inflam inh 5, Giardia kill 3, SW480 rerep 9%, Vif-APOBEC3F blk -4%, Vif-APOBEC3G blk -1% and MCF10A rereplic -1%.
For CC1CC1c1ccc(/C=C(\C#N)C(=O)Nc2ccc(Cl)cc2Cl)o1 (centres undefined) the results were IL-1B inflam inh -1, Giardia kill 3, Vif-APOBEC3F blk 7%, Vif-APOBEC3G blk -5% and MCF10A rereplic 16µM*.
For COc1cc2c3nnc(-c4ccc(F)cc4)c-3cn(Cc3cccc(F)c3)c2cc1OC the results were IL-1B inflam inh -3, Giardia kill -10, SW480 rerep 6.5µM*, Vif-APOBEC3F blk 6.3µM*, Vif-APOBEC3G blk 7.9µM* and MCF10A rereplic inconclusive.
COc1ccc(CNc2cccc3[nH]c(C(F)(F)F)nc23)cc1 was read as IL-1B inflam inh -71*, Giardia kill 15, SW480 rerep -5%, Vif-APOBEC3F blk 25%, Vif-APOBEC3G blk -12% and MCF10A rereplic 43%.
Screening O=C1c2cccc3c([N+](=O)[O-])ccc(c23)C(=O)N1c1ccc(Cl)cn1 returned IL-1B inflam inh -92*, Giardia kill 1, SW480 rerep 4.1µM*, Vif-APOBEC3F blk inconclusive, Vif-APOBEC3G blk 8% and MCF10A rereplic inconclusive.
Cc1cc(C)n(-c2nc(NC(C)C)nc(NC(C)C)n2)n1 was read as IL-1B inflam inh -5, Giardia kill -10, SW480 rerep 2.9µM*, Vif-APOBEC3F blk -3%, Vif-APOBEC3G blk 2% and MCF10A rereplic 18%.
Cc1c(C)n(C)c2ccc(C(=O)NCCc3ccc(Cl)cc3)cc12 was read as Vif-APOBEC3F blk 0% and Vif-APOBEC3G blk 7%.
COc1cc(OC)c2c(c1)O/C(=C\c1ccccc1)C2=O was read as IL-1B inflam inh -10, Giardia kill -7, SW480 rerep inconclusive, Vif-APOBEC3F blk 2%, Vif-APOBEC3G blk -5% and MCF10A rereplic inconclusive.
`Cc1noc(C)c1COC(=O)c1cnc(Cl)c(Cl)c1` gave IL-1B inflam inh -54*, Giardia kill -16, SW480 rerep inconclusive, Vif-APOBEC3F blk -3%, Vif-APOBEC3G blk -4% and MCF10A rereplic inconclusive.
Screening CCN1CCN(c2ccc(S(=O)(=O)N3CCCCC3)cc2NC(=O)COc2ccc(F)cc2Cl)CC1 returned IL-1B inflam inh inconclusive, Giardia kill -24, SW480 rerep 26%, Vif-APOBEC3F blk 0%, Vif-APOBEC3G blk 2% and MCF10A rereplic 8%.
`O=C1CN(C(=O)c2ccc(S(=O)(=O)N3CCCCC3)cc2)C(c2ccc(F)cc2)c2cc(F)ccc2N1` (centres undefined) gave Vif-APOBEC3F blk 0% and Vif-APOBEC3G blk 0%.
